Bioassay records as filed in PubChem.
Most compounds without a hit are left out; they make up all but 3.5% or so of the library.
TEAD-YAP block: TEAD-YAP interaction inhibition; inhibition, % at 9.12 µM; HEK-TIYL cells, TEAD-Gal4/YAP UAS-luciferase luminescence; AID 1259422; 1.4% of 640,000 active; in the data active means inhibition above about 32%;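 further: 0% = median of test compound wells and 100% = reference inhibitor wells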
MITF inh: blocks human microphthalmia-associated transcription factor. 0.91% of 650,000 active. O75030. inhibition, % at 2.6 µM. AlphaScreen MITF homodimerization, bead proximity signal; in the data active means inhibition above about 50%;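 further: 0% = vehicle wells with protein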
FBW7 act: human FBW7 E3 ligase activation, primary screen | normalized activity (activation), % at 26.1 µM | Q969H0 | AlphaScreen FBW7–phospho-cyclin E peptide binding, activator screen | 0.13% of 650,000 active; in the data active means normalized activity above about 1.9%;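 further: purified mutant Fbw7 with reduced substrate affinity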
Target sequence (Q969H0 whole entry, looked up): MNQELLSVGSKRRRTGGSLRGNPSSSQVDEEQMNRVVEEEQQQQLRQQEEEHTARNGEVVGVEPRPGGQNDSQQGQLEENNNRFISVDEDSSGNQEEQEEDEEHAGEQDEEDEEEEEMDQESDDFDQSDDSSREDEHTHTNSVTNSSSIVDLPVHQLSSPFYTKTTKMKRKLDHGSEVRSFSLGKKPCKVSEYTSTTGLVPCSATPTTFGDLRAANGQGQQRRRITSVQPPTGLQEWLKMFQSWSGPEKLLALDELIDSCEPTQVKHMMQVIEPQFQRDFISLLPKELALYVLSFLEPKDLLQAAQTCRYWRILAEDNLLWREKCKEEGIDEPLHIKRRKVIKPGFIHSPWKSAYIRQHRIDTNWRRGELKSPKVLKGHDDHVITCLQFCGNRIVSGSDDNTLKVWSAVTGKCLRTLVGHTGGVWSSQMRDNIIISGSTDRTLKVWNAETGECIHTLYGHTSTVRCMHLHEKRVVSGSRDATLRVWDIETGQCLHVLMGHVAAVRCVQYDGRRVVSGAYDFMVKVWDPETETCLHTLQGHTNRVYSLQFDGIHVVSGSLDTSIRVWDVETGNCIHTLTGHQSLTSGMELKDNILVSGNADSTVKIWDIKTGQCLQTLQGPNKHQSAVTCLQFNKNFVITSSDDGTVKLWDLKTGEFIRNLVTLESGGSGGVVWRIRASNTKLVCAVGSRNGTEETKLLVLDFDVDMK
GPR151 ag: human GPR151 activation; Q8TDV0; PathHunter beta-arrestin GPR151 cells, luminescence; activation, % at 11.2 µM; 1% of 650,000 active; in the data active means activation above about 4.9%;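 further: 0% = median of compound wells and 100% = cells with positive control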
GPR151 confirm: confirmation of human GPR151 activators | GPR151 PathHunter beta-arrestin cells, luminescence, 90 min; % of EA-reagent control over plate median | 6,700 tested, under 10 active | shares compounds with GPR151 ag | AID 1508609 | activation, % at 11.2 µM;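 active means mean percent activation across replicates above the confirmation screen cutoff of 4.91%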
GPR119 counter: counter-screen for GPR151 activators: effect on human GPR119; shares compounds with GPR151 ag; GPR119 PathHunter beta-arrestin cells, luminescence, 90 min; 0 = compound-well median, 100 = enzyme-acceptor control; activation, % at 11.2 µM; 0.3% of 6,700 active;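 active means mean percent activation in the counterscreen above 29.09%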;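 further: counterscreen on off-target GPR119 to flag nonselective hits from the GPR151 activator screen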
Numbers without * were called inactive; nt = not tested or not shown; ! = not active in a repeat.

SMILES	TEAD-YAP block	MITF inh	FBW7 act	GPR151 ag	GPR151 confirm	GPR119 counter
COC(=O)C1=C(C(=O)OC)[C@@H]2N(Cc3ccccc3)c3ccccc3[C@@]23C[C@@H](CO)N=C3N1	nt	-6	0	6.8*	0	-1
CCCn1c(-c2ccccc2)c(CC)n2c3c(=O)n(C)c(=O)n(C)c3nc12	6	12	1	1	nt	nt
COc1cccc2cc(-c3ccccc3)c(=O)oc12	-20	-3	0	-8	nt	nt
Clc1ccc(CN2CCN(CC3CC4C=CC3C4)CC2)cc1 (configuration not stated)	-5	26	0	-1	nt	nt
COc1ccc(S(=O)(=O)N(CC(=O)O)c2cccc(Cl)c2)cc1	1	12	0	-1	nt	nt
CC1(C)NC(=O)N(CC(O)COc2ccc3ccccc3c2Br)C1=O (configuration not stated)	-13	-5	0	3	nt	nt
COc1cccc(C=Nc2ccc(C)c(F)c2)c1O	7	-2	0	5.8*	0	11
COc1ccc(N2CCN(C(=O)C(c3ccccc3)c3ccccc3)CC2)nn1	3	7	0	5.7*	1	1
O=C(NCC1CCCCC1)C1CCCN1C(=O)NC1CCCCC1 (configuration not stated)	3	4	0	0	nt	nt
COC(=O)c1nnn(CC(=O)Nc2ccc(Cl)cc2Cl)c1C(=O)OC	-5	2	0	-1	nt	nt
COc1ccc(O)c(/C=N/N=C2/C(=O)Nc3ccccc32)c1	9	15	0	6.6*	0	-5
COc1ccc(/C(N)=N/OC(=O)c2cc(Cl)ccc2OC)cc1	7	7	0	6.8*	0	-1
O=C(Nc1ccc2c(c1)CN(C1CSCCSC1)CC2)c1ccncc1	-27	-11	0	5.3*	0	7
Cc1ccc(S(=O)(=O)NCCC(=O)OCC(=O)NC(=O)NC2CCCC2)cc1C	-13	1	0	2	nt	nt
O=C1c2ccccc2C(=O)c2c(O)c([N+](=O)[O-])cc(O)c21	3	8	0	1	nt	nt
NNC(=O)CCN1CCN(Cc2ccc3c(c2)OCO3)CC1	-4	-8	0	8.5*	1	-8
CN(C)CCN(Cc1ccccc1)Cc1ccccc1O	-1	-349	0	0	nt	nt
Cc1[nH]n(-c2ccc([N+](=O)[O-])cc2)c(=O)c1C=NCC1CCNCC1	5	9	0	-2	nt	nt
CCCC1CCc2c(sc(NS(=O)(=O)c3ccc(NC(C)=O)cc3)c2C(N)=O)C1 (configuration not stated)	1	6	0	10*	0	-9
COc1ccc(C(=O)N2CCN(Cc3ccc4ccccc4c3)CC2)cc1	36*	47	-1	7.7*	1	-1
CC(C)(C)NC(=O)CSc1nc2ccccc2s1	2	6	0	-1	nt	nt
Nc1ccc2nc(SCC(=O)c3ccc(Cl)cc3)sc2c1	-4	14	0	6.6*	0	-2
CC1(C(=O)NNC(=S)NCc2ccco2)CC1(Cl)Cl (configuration not stated)	3	11	0	5.3*	0	5
OC(COc1ccccc1F)CN1CCN(c2ccccc2)CC1 (configuration not stated)	7	2	0	4	nt	nt
COc1cccc(NC(=O)CSc2cn(CC(=O)N3CCC(C)CC3)c3ccccc23)c1	-1	15	0	5.1*	1	3
SMILES	TEAD-YAP block	MITF inh	FBW7 act	GPR151 ag	GPR151 confirm	GPR119 counter
CCc1ccc(-c2cc(C(=O)N3CCN(C/C=C/c4ccccc4)CC3)c3ccccc3n2)cc1	47*	2	0	5.3*	1	11
O=C(/C=C/c1ccc(Br)cc1)On1c(-c2ccc(F)cc2)nc2ccccc2c1=O	6	2	0	2	nt	nt
O=C(Cc1cc(=O)[nH]c(=O)[nH]1)NCc1ccc2c(c1)OCO2	2	10	0	8.6*	0	5
Cc1nn(-c2cccc(Cl)c2)c2c1C(c1ccccc1Cl)C(C#N)=C(N)O2 (configuration not stated)	2	10	0	5.5*	0	3
CC(=O)c1ccc(NC(=O)CSc2nnc(CCc3nc4ccccc4[nH]3)n2C)cc1	8	4	0	-2	nt	nt
CCCCN(CC)C(=O)c1ccc([N+](=O)[O-])cc1Cl	4	-18	0	7.7*	0	-5
COc1cccc2sc(N(Cc3ccccn3)C(=O)c3ccc(F)cc3F)nc12	-8	-1	0	4	nt	nt
c1ccc(-c2cnc3ccc(NC4CCOCC4)nn23)cc1	23	-5	-1	0	nt	nt
Cc1cc(NC(=O)c2cccc([N+](=O)[O-])c2)no1	5	30	1	-1	nt	nt
CCCOC(=O)C1=C(C)NC2=C(C(=O)CCC2)C1c1cccnc1 (configuration not stated)	2	2	0	6.1*!	1	3
CCN1CCN(CC(=O)Nc2ccc(C(C)=O)cc2)CC1	8	-2	0	7.5*	0	5
COc1ccccc1NC(=O)c1ccc(Br)cc1	-53	3	0	1	nt	nt
CCOc1ccc(Nc2nc(NCc3ccco3)c3ccccc3n2)cc1	49*	-3	0	5.1*	0	11
CCn1c(=O)c2ccccc2n2c(SCC(=O)NC3CCCCC3)nnc12	-2	-5	0	0	nt	nt
CCOc1ccc(Cl)cc1C1C2=C(CC(C)(C)CC2=O)N(C)C2=C1C(=O)CC(C)(C)C2	4	12	0	0	nt	nt
Cc1ccc(C(=O)N2CCN(C=O)CC2)c(Cl)c1	4	16	0	6.5*	0	-4
COc1ccc(C(=O)Nc2cccc(-c3nc4ncccc4o3)c2C)cc1[N+](=O)[O-]	6	12	0	1	nt	nt
O=C(NCc1ccccc1)c1ccc2cnc(Nc3ccc(-n4cnc(N5CCOCC5)n4)cc3)nc2c1	-2	47	0	1	nt	nt
Cc1cccc(CN2CCN(Cc3ccc(-c4ccc(C)o4)cc3)CC2CCO)n1 (configuration not stated)	-5	-9	0	0	nt	nt
CC(NS(=O)(=O)c1cc(Cl)ccc1Cl)C(=O)Nc1cccc([N+](=O)[O-])c1 (configuration not stated)	6	0	0	7.7*	1	7
CCc1ccc(OCC(=O)Nc2ccc(C)cc2)cc1	-15	-8	0	1	nt	nt
COc1ccc(OC)c(-n2c(C)cn3c4c(=O)n(C)c(=O)n(C)c4nc23)c1	-10	-1	0	-1	nt	nt
COc1ccccc1Nc1nc(Cl)ccc1[N+](=O)[O-]	-9	1	0	5.0*	0	2
c1ccc(-n2nnnc2NCC2COc3ccccc3O2)cc1 (configuration not stated)	0	-15	0	5.1*	-1	0
